Compound activity (PubChem)
Compounds with a hit are over-represented: about 4.7% of the library has one in this group of screens.
DRD3 agonist – activates the human D3 dopamine receptor | D3R DiscoveRx beta-arrestin cells, luminescence, 90 min | 0.58% of 410,000 active | max activation, % | AID 652048; in the data active = max activation above about 30%; also: 0% is about no effect
Target sequence (P35462 whole entry, looked up): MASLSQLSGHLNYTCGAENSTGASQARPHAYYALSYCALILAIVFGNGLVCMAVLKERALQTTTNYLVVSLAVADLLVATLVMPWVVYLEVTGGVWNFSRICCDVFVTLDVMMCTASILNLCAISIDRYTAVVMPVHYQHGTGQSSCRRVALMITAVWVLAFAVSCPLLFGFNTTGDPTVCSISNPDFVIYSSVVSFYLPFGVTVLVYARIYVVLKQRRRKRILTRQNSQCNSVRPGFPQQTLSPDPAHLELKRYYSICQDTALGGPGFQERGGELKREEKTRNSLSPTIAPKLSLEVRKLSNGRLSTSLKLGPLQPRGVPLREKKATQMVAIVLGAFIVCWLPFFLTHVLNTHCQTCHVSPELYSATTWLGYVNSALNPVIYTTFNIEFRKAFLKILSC
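Agonist mode: compounds and dopamine controls were applied to plated cells for 90 min at 37 degrees C after an overnight attachment at 1500 cells/well. Luminescent read-out followed 30 - 60 minutes at room temperature with DiscoveRx detection reagent.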
ATXN2 expr inh – ATXN2 expression inhibition; HEK-293 ATXN2-luciferase reporter, luminescence, 24 h; Potency, µM (top dose mostly 57 µM), for the others: at the top dose activity change, negative = inhibition, hits mostly inhibitors; 0.72% of 360,000 active; also: potency is read from the fitted curve at half-maximal effect; % is scaled to controls: 0 for no effect and ±100 for the full control effect; nearly all actives have a fitted effect of over 55% in size
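qHTS (up to 57 uM final) was run with 24 h compound exposure of reporter cells at 37 °C. Each well was multiplexed: SteadyGlo luminescence measured ATXN2-luciferase expression after a fluorogenic Gly-Phe-AFC viability readout (25 uM final).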
ATXN viability – reduces viability in counter-screen for ATXN expression inhibitors; 0.49% of 400,000 active; AID 651635; S2 cells (HEK-293 line with an ATXN2-luciferase reporter) viability, CellTiter-Fluor protease fluorescence, 24 h; Potency, µM (top dose mostly 56.7 µM), hits mostly cytotoxic; also: potency is read from the fitted curve at half-maximal effect; nearly all actives have a fitted effect of over 40% in size
DRD3 antagonist – blocks the human D3 dopamine receptor | max response, negative = inhibition, % | 2.5% of 360,000 active | D3R cells, DiscoveRx beta-arrestin luminescence, antagonist mode; hits give low values | AID 652054 | P35462; in the data active = max response below about -50%; inconclusive = no clear call, values can overlap the other calls; also: % is scaled to controls: 0 for no effect and ±100 for the full control effect
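Cells expressing the human receptor were seeded at 1500 cells/well, incubated overnight at 37 degrees C in 5% CO2, then exposed to library compounds with dopamine controls for 90 minutes at 37 degrees C before luminescent detection.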
HepG2 tox – HepG2 cytotoxicity, counter-screen for TGF-b inhibitors | AID 588856 | Potency, µM (titrated, usually from 46.1 µM), for inactives: at the highest dose activity change, negative = cytotoxicity, usual class: cytotoxic | HepG2 CAGA-GFP viability, ATP luminescence, 18 h | 0.76% of 410,000 active; also: potency is read from the fitted curve at half-maximal effect
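HepG2 CAGA-GFP cells (1000/well, DMEM with 1% FBS) received compound, then TGF-beta at 500 pg/mL final, and were incubated 18 hours at 37 degrees C. Viability was read by CellTiter-Glo luminescence. Media-only wells were set as complete cell-killing and DMSO as no toxicity.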
TGFb SMAD3 inh – TGF-b pathway inhibition | HepG2 CAGA-GFP TGF-b/SMAD3 reporter, GFP fluorescence, 18 h; TGF-beta stimulated, 500 pg/mL final | Potency, µM (titrated, usually from 46.1 µM), for inactives: top-dose activity, negative = inhibition, hits mostly inhibitors | 1.2% of 410,000 active | AID 588855; also: potency is read from the fitted curve at half-maximal effect; % is scaled to controls: 0 for no effect and ±100 for the full control effect; nearly all actives have a fitted effect of over 65% in size
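First, reporter cells (HEPG2 CAGA-GFP) rested 2 h at 37 degrees C. Next, compounds were pinned in and TGF-beta added to 500 pg/mL final. After 18 h, GFP was imaged per cell and summed per well.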
* marks the source's active call; other numbers are inactive results; [ ] = remark or other dose. Unless noted, calls follow the shape of the dose curve; as a rule, active = well fitted curve in the direction sought with a large enough effect; inconclusive = small, poorly fitted or top-dose-only effect, or another doubt; inactive = no such curve, though single readings can be large; an effect the other way counts as inactive or inconclusive.

How did COc1ccc(CCNC(=O)CCCn2c(=O)c3ccccc3n(Cc3ccccc3C)c2=O)cc1OC do in these assays?
DRD3 agonist: 3.9; ATXN2 expr inh: -0.7%; ATXN viability: inactive; HepG2 tox: -0.5%; TGFb SMAD3 inh: 3.8%

Results for COc1ccc(NC(=O)C2CCN(Cc3cnn(-c4ccccc4)c3-n3cccc3)CC2)cc1OC ?
DRD3 agonist: -15.6; ATXN2 expr inh: -5.0%; ATXN viability: inactive; DRD3 antagonist: -73.3*; HepG2 tox: -10.8%; TGFb SMAD3 inh: inconclusive

How did CC(=O)c1ccc(N2CCN(CC(=O)NCc3ccccc3)CC2)cc1 do in these assays?
DRD3 agonist: -3.9; ATXN viability: inactive; DRD3 antagonist: -7.4; HepG2 tox: 1.4%; TGFb SMAD3 inh: -0.9%

What do the screens show for `COc1ccccc1N1CCN(C/C(C)=C/c2ccccc2)CC1`?
DRD3 agonist: -70.5; ATXN2 expr inh: -6.8%; ATXN viability: inactive; DRD3 antagonist: -88.8*; HepG2 tox: -19.0%; TGFb SMAD3 inh: -10.3%

Results for C=Cc1ccc(Cn2c(C(=O)O)c(CNC3CCCCC3)c3ccc(C)cc32)cc1 ?
DRD3 agonist: 2.5; ATXN2 expr inh: 12.9%; ATXN viability: inactive; HepG2 tox: -32.4%; TGFb SMAD3 inh: -4.0%

How did CCCCn1c(NC(=S)Nc2ccccc2)nc2ccccc21 do in these assays?
DRD3 agonist: 31.7*; ATXN2 expr inh: -14.3%; ATXN viability: inactive; DRD3 antagonist: 63.3; HepG2 tox: -19.5%; TGFb SMAD3 inh: 12.6µM*

How did COc1ccc(Cc2c(-c3ccco3)nc3c(C)cc(Br)cn23)c(C)c1 do in these assays?
DRD3 agonist: 6.5; ATXN2 expr inh: -26.3%; ATXN viability: inconclusive; DRD3 antagonist: 18.6; HepG2 tox: -17.2%; TGFb SMAD3 inh: inconclusive

How did CCOC(=O)CSc1nc2cc(OC)c(OC)cc2cc1C#N do in these assays?
HepG2 tox: 4.0%; TGFb SMAD3 inh: 6.2%

What do the screens show for `COc1ccc2sc(N(CCCN(C)C)C(=O)c3ccc(S(=O)(=O)N4CCCc5ccccc54)cc3)nc2c1`?
DRD3 agonist: -10.7; ATXN2 expr inh: inconclusive; DRD3 antagonist: inconclusive; HepG2 tox: 11.2µM*; TGFb SMAD3 inh: 22.4µM*

Results for CCOC(=O)C1=C(N)Oc2cc(O)ccc2C1c1cccc(Cl)c1 (stereo unspecified) ?
DRD3 agonist: 4.2; ATXN2 expr inh: -15.4%; ATXN viability: inactive; DRD3 antagonist: 6.8; HepG2 tox: 2.8%; TGFb SMAD3 inh: 20µM*

How did C#CCOCCOCCOCCNc1nc(N2CCN(C(=O)CCCCCCCCCCNC(=O)[C@H]([C@@H](C)CC)n3cc(CCCCCN)nn3)CC2)nc(N2CCN(C(=O)CCCCCCCCCCNC(=O)[C@H](CO)n3cc(CCCCCN)nn3)CC2)n1 do in these assays?
DRD3 agonist: 0.9; ATXN2 expr inh: inconclusive; ATXN viability: 22.4µM*; DRD3 antagonist: -19.8; HepG2 tox: 14.1µM*; TGFb SMAD3 inh: inconclusive

What do the screens show for `COc1ccc(NC(=O)COCc2cc(-c3cccs3)on2)cc1`?
DRD3 agonist: -14.1; ATXN2 expr inh: -12.1%; ATXN viability: inactive; HepG2 tox: 4.9%; TGFb SMAD3 inh: -4.0%

Results for Cc1onc(-c2ccccc2)c1C(=O)N/N=C/c1ccc([N+](=O)[O-])s1 ?
DRD3 agonist: -11.2; ATXN2 expr inh: inconclusive; ATXN viability: inactive; DRD3 antagonist: -6.4; HepG2 tox: 10µM*; TGFb SMAD3 inh: inconclusive

Results for CN1CCC(COc2cnc(-c3cccc(Cn4nc(-c5cccc(C#N)c5)ccc4=O)c3)nc2)CC1 ?
ATXN2 expr inh: -24.2%

What do the screens show for `COc1ccc(-c2csc(C(O)(c3ccccc3)C(F)(F)F)n2)cc1` (stereo unspecified)?
DRD3 agonist: 4.2; ATXN2 expr inh: inconclusive; ATXN viability: inconclusive; DRD3 antagonist: 18.8; HepG2 tox: -77.8%; TGFb SMAD3 inh: inconclusive

Results for Cc1ccccc1CN1CCN(C/C=C/c2ccccc2)CC1 ?
DRD3 agonist: -40.6; ATXN2 expr inh: -34.1%; ATXN viability: inactive; DRD3 antagonist: -191.9*; HepG2 tox: -37.0%; TGFb SMAD3 inh: -25.0%

What do the screens show for `Cc1ccc2c(c1)CO[C@@]21O[C@H](CCO)C[C@H](O)[C@H]1O`?
DRD3 agonist: 1.3; ATXN2 expr inh: 6.7%; ATXN viability: inactive; DRD3 antagonist: inconclusive; HepG2 tox: -9.0%; TGFb SMAD3 inh: 14.2%

How did CCCCOc1ccc(C(=O)C(CN2CCOCC2)c2ccccc2)cc1 (stereo unspecified) do in these assays?
DRD3 agonist: -2.5; ATXN2 expr inh: inconclusive; DRD3 antagonist: -53.8*; HepG2 tox: -105.5%; TGFb SMAD3 inh: inconclusive

Results for COc1cc(-c2nc(S(=O)(=O)c3ccc(Br)cc3)c(N3CCOCC3)o2)cc(OC)c1OC ?
DRD3 agonist: 6.7; HepG2 tox: -27.8%; TGFb SMAD3 inh: -31.9%

Results for COc1ccc(NC(=O)C2(C)CCN2CCc2ccccc2)cc1OC (stereo unspecified) ?
DRD3 agonist: 71.6*; ATXN2 expr inh: -8.9%; ATXN viability: inactive; DRD3 antagonist: 2.4; HepG2 tox: -20.3%; TGFb SMAD3 inh: -17.7%

Results for CCc1ccc(-n2cnc3cc(C(=O)NCc4ccc(C)cc4)ccc32)cc1 ?
DRD3 agonist: -1.3; ATXN2 expr inh: 0.0%; ATXN viability: inconclusive; HepG2 tox: -26.0%; TGFb SMAD3 inh: -3.2%

How did O=C(/C=C/c1ccc([N+](=O)[O-])cc1)c1cccs1 do in these assays?
DRD3 agonist: -2.9; ATXN2 expr inh: 17.4%; ATXN viability: inactive; DRD3 antagonist: -10.1; HepG2 tox: -5.1%; TGFb SMAD3 inh: -2.4%

How did CCc1ccc(NC(=O)CSc2nc3n[nH]c(C)c3c(=N)n2-c2ccccc2C)cc1 do in these assays?
DRD3 agonist: -2.0; ATXN2 expr inh: -27.7%; ATXN viability: inconclusive; HepG2 tox: 15.8µM*; TGFb SMAD3 inh: inconclusive

Results for O=C1NC(c2ccccc2Cl)Nc2ccccc21 (stereo unspecified) ?
DRD3 agonist: 9.4; ATXN2 expr inh: -14.7%; ATXN viability: inactive; DRD3 antagonist: 11.4; HepG2 tox: -36.4%; TGFb SMAD3 inh: 3.1%

What do the screens show for `Cc1[nH]n(-c2ccccc2)c(=O)c1C(c1ccc(O)c([N+](=O)[O-])c1)c1c(C)[nH]n(-c2ccccc2)c1=O`?
DRD3 agonist: -8.9; ATXN2 expr inh: -2.4%; ATXN viability: inactive; DRD3 antagonist: -90.7*; HepG2 tox: 2.3%; TGFb SMAD3 inh: -4.6%

How did Cc1cc2ccccc2n1CCNC(=O)C(C)Oc1ccccc1 (stereo unspecified) do in these assays?
DRD3 agonist: -17.6; ATXN2 expr inh: -11.5%; ATXN viability: inactive; DRD3 antagonist: -59.8*; HepG2 tox: -17.7%; TGFb SMAD3 inh: 0.1%

What do the screens show for `CC(C)CN(CC(C)C)S(=O)(=O)c1ccc(C(=O)Nc2sc3c(c2C(N)=O)CC(C)(C)NC3(C)C)cc1`?
DRD3 agonist: -6.3; ATXN2 expr inh: inconclusive; HepG2 tox: -52.0%; TGFb SMAD3 inh: 0.5%

What do the screens show for `COc1cc(/C(C)=N/NC(=S)NC(C)C)cc(OC)c1OC`?
DRD3 agonist: 2.8; ATXN2 expr inh: 4.3%; ATXN viability: inactive; DRD3 antagonist: -5.5; HepG2 tox: -37.3%; TGFb SMAD3 inh: 10µM*
